Results: PubChem BioAssay
Activity calls are given as the source filed them. Unless noted, no rule for the calls is given here.

Assays:
[1] = compounds binding Alexa647 anti-His antibody – biochemical, small-molecule microarray, 635 nm fluorescence, artefact control for SMM control protein annotation, primary screen (AID 1128); conditions: higher = more signal;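 also: score merges feature fluorescence with signal-to-noise for each printed compound spot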
[2] = tested on: Human papillomavirus type 1a E7 protein (residues 1-88); test: HPV1a E7 small-molecule binders, primary screen, biochemical, small-molecule microarray, residues 1-88, 635 nm (AID 1129); conditions: small-molecule microarray binding, fluorescence 635 nm; higher = more signal
[3] = biological target: Focal adhesion kinase 1 (Homo sapiens) (UniProt Q05397); test: PTK2 protein binding on printed compound slides – biochemical, small-molecule microarray, 635/667 nm fluorescence, BSA, DTT, primary screen (AID 1130); conditions: 635 nm fluorescence, higher = more signal;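 also: composite of spot emission at 667 nm and signal to noise over triplicate slides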
[4] = tested on: Fibrinogen (Alexa647-labelled); test: Alexa647-fibrinogen binding to printed small molecules – biochemical, small-molecule microarray, 635/667 nm fluorescence, artefact control for SMM control-protein annotation, profiling panel (AID 1131); conditions: fibrinogen-A647 binding fluorescence, higher = more signal;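 also: z-score merges 667 nm fluorescence with per-spot signal-to-noise over triplicate slides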
[5] = biological target: Follistatin (Homo sapiens) (UniProt P19883); test: FST protein binding to printed compounds – biochemical, small-molecule microarray, 635/667 nm fluorescence, primary screen (AID 1132); conditions: 635 nm fluorescence, higher = more signal
[6] = biological target: Fibroblast growth factor 2 (Homo sapiens) (UniProt P09038); test: basic fibroblast growth factor binding to printed compounds – biochemical, small-molecule microarray, 635/667 nm fluorescence, primary screen (AID 1133); conditions: FGF2, fluorescence 635/667, higher = more signal
[7] = JC-1 mitochondrial potential readout, lung cancer cells – cell-based, A549, JC-1 fluorescence, basal, 24 h, 100 nL, profiling panel (AID 1138); conditions: higher = more signal;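 also: A549 lung adenocarcinoma cells under basal conditions with no added stimulus; test concentration not given here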
Lefty1 = Lefty1 protein binding to printed compounds – biochemical, small-molecule microarray, 635/667 nm fluorescence, primary screen (AID 1139); conditions: fluorescence 635/667, higher = more signal
[8] = tested on: wheat germ agglutinin (Triticum aestivum), Alexa647-labelled; test: Alexa647-WGA lectin binding to printed small molecules – biochemical, small-molecule microarray, 635/667 nm fluorescence, artefact control for SMM control-protein annotation, profiling panel (AID 1140); conditions: WGA-A647 binding, 635 nm fluorescence, higher = more signal;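 also: score merges 667 nm feature emission with signal to noise over triplicate slides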
[9] = biological target: Luciferin 4-monooxygenase (Photinus pyralis) (UniProt P08659); test: inhibition of purified Photinus pyralis luciferase – biochemical, luminescence, purified enzyme, 2006 set, primary screen (AID 1141); conditions: purified firefly luciferase, SteadyGlo luminescence, 30 min; higher = more signal, called active from +8 up or from −8 down;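 also: cell-free assay with purified firefly luciferase at 100 ng per well in PBS; test concentration not given here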
[10] = tested on: Wnt5a (protein binding on small-molecule microarray); test: small molecules binding Wnt5a protein – biophysical, small-molecule microarray, 635/667 nm fluorescence, primary screen (AID 1142); conditions: 635 nm fluorescence, higher = more signal;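 also: fluorescence read at 667 nm with signal to noise per printed feature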
[11] = ATP-based viability of Huh7 replicon cells – cell-based, CellTiter-Glo luminescence, basal, 48 h, cytotoxicity control for HCV replication inhibitor project, primary screen (AID 1143); conditions: higher = more signal, called active from +8 up or from −8 down;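 also: Huh7 hepatoma cells carrying a hepatitis C replication reporter with no stimulus; test concentration not given here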
[12] = Pseudomonas biofilm growth suppression – PAO1 strain, BacTiter-Glo luminescence, LB-PBS, primary screen (AID 1144); conditions: P. aeruginosa PAO1 biofilm, 12 h, higher = more signal
[13] = basal CRE-LacZ reporter activity in PC12 – cell-based, unstimulated, primary screen (AID 1145); conditions: no forskolin, luminescence, 4.5 h, higher = more signal, called active from +8 up or from −8 down
[14] = forskolin-driven CRE-LacZ activity in PC12 – cell-based, CRE-LacZ reporter, forskolin-stimulated, primary screen (AID 1146); conditions: luminescence, 4.5 h, higher = more signal, called active from +8 up or from −8 down;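 also: PC12 cells with 6xCRE LacZ reporter stimulated by forskolin 10 µM; beta-galactosidase reporter signal reflecting CREB driven transcription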
[15] = biological target: Streptavidin (Streptomyces avidinii) (UniProt P22629); test: compounds binding control protein streptavidin – biophysical, small-molecule microarray, 635/667 nm fluorescence, artefact control for SMM compound annotation, primary screen (AID 1147); conditions: higher = more signal;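 also: signal reflects streptavidin binding to arrayed compounds as a control protein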
[16] = probe aInhba binding on compound microarray – biochemical, small-molecule microarray, 635/667 nm fluorescence, primary screen (AID 1148); conditions: higher = more signal;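 also: score merges 667nm spot fluorescence with signal-to-noise for antibody binding to printed compounds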
Torsin-1A (Homo sapiens) [17] = biological target: Torsin-1A (Homo sapiens) (UniProt O14656); test: TOR1A wild-type binding on microarray – cell lysate, small-molecule microarray, lysate, 635/667 nm, primary screen (AID 1149); conditions: COS7 hTOR1A-WT lysate, 635 nm fluorescence, higher = more signal
Torsin-1A (Homo sapiens) [18] = biological target: Torsin-1A (Homo sapiens) (UniProt O14656); test: torsin A mutant lysate binding on microarrays – cell lysate, small-molecule microarray, COS7 lysate, 635/667 nm fluorescence, primary screen (AID 1150); conditions: COS7 hTOR1A mutant lysate, 635 nm fluorescence, higher = more signal;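 also: score pools 667 nm emission and signal to noise measuring lysate protein binding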
[19] = tested on: Sonic hedgehog protein (Shh); test: Sonic hedgehog microarray binding compounds – biochemical, small-molecule microarray, 635/667 nm fluorescence, primary screen (AID 1151); conditions: 635 nm fluorescence, higher = more signal;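 also: Shh protein binding to compounds spotted on small-molecule microarray slides; score combines spot fluorescence intensity with signal-to-noise across triplicate slides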

Chain of Focal adhesion kinase 1 (Homo sapiens) (Q05397 whole entry, looked up): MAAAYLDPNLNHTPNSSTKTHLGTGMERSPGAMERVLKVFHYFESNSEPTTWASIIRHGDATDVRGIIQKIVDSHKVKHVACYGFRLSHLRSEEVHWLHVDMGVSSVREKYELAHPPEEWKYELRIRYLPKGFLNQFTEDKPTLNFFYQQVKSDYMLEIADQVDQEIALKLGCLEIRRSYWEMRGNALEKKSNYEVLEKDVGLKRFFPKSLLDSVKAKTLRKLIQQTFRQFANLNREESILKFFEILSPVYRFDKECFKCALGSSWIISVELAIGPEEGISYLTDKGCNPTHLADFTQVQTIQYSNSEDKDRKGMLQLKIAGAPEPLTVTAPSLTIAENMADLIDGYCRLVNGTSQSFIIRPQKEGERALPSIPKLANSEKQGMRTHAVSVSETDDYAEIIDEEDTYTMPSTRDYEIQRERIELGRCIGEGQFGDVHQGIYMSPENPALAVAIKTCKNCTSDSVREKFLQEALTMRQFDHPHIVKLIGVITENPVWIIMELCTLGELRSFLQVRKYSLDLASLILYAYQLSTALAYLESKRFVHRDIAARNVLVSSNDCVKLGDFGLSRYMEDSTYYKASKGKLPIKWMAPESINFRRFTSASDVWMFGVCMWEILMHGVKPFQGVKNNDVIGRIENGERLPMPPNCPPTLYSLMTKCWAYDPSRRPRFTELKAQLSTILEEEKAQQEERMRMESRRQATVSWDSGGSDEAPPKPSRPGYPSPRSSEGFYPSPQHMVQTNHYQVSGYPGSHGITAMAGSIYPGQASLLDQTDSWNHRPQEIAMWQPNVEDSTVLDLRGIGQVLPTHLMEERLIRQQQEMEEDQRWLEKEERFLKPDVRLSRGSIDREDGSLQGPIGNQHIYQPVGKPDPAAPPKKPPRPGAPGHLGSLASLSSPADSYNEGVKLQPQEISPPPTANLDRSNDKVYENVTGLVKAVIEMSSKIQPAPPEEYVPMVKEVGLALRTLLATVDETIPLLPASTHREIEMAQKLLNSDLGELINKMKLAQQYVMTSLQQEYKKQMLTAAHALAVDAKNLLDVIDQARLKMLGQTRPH
Chain of Streptavidin (Streptomyces avidinii) (P22629 whole entry, looked up): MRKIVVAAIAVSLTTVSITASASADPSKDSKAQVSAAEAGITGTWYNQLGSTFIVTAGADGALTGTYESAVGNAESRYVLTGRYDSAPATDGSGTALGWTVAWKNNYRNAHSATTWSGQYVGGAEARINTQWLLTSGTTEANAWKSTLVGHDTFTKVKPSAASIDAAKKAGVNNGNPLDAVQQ
Chain of Torsin-1A (Homo sapiens) (O14656 whole entry, looked up): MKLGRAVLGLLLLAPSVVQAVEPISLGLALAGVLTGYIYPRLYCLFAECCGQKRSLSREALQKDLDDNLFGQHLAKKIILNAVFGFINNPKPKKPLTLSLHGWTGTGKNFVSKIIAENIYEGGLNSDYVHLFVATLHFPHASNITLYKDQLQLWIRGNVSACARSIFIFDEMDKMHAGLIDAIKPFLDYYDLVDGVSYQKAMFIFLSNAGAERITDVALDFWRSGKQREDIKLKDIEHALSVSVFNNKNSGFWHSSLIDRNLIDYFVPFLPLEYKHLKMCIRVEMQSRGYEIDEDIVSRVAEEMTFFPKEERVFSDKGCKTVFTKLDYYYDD
Chain of Luciferin 4-monooxygenase (Photinus pyralis) (P08659 whole entry, looked up): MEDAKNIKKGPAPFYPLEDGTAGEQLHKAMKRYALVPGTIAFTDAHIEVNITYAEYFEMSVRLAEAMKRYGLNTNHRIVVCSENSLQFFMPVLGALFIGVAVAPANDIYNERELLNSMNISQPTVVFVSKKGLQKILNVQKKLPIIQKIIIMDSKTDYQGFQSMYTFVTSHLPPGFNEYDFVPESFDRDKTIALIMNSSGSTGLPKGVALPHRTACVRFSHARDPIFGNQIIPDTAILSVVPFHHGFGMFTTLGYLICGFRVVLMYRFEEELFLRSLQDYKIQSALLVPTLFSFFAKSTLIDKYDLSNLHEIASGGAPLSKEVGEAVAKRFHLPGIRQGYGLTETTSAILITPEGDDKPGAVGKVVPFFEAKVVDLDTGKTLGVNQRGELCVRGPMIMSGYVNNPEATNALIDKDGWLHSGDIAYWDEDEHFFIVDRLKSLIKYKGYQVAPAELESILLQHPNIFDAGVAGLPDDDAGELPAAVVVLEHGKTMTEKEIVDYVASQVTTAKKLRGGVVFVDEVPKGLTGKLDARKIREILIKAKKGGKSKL
Chain of Follistatin (Homo sapiens) (P19883 whole entry, looked up): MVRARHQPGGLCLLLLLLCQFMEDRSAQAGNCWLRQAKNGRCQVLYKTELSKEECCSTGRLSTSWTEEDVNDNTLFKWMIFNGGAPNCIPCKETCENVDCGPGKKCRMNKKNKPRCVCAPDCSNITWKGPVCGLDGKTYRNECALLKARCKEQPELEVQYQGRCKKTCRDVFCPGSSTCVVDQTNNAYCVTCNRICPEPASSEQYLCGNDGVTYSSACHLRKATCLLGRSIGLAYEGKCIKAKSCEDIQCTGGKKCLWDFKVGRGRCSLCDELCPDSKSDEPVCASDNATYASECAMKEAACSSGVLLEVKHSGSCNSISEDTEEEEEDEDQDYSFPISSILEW
Chain of Fibroblast growth factor 2 (Homo sapiens) (P09038 whole entry, looked up): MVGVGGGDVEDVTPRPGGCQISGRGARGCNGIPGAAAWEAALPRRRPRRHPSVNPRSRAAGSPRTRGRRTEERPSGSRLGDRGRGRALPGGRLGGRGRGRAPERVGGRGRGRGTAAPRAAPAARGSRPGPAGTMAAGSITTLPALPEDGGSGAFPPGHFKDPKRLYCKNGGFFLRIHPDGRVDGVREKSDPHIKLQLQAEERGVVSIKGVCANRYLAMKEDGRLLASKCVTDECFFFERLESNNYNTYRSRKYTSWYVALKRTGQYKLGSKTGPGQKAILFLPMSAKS

Row | SMILES | composite z-score [1] | composite z-score [2] | composite z-score [3] | composite z-score [4] | composite z-score [5] | composite z-score [6] | z-score [7] | composite z-score (Lefty1) | composite z-score [8] | z-score [9] | composite z-score [10] | z-score [11] | z-score [12] | z-score [13] | z-score [14] | composite z-score [15] | composite z-score [16] | composite z-score (Torsin-1A (Homo sapiens) [17]) | composite z-score (Torsin-1A (Homo sapiens) [18]) | composite z-score [19]
1 | C=CC[C@@]1(C(N)=O)N=C(c2ccc(OCCCO)cc2)O[C@@H]1c1ccccc1N=[N+]=[N-] | 1.91 | 1.24 | 0.231 | 0.183 | 1.34 | 1.14 | 0.755 | 1.04 | 1.13 | -5.82 (inactive) | 0.373 | -0.656 (inactive) | -0.0376 (inactive) | 0.614 (inactive) | -1.89 (inactive) | 0.496 | 0.195 | 1.02 | 0.705 | 0.821
2 | C=CCC(OC(C)=O)[C@@H]1[C@@H](N(Cc2cc3ccccc3o2)C(=O)c2cccc3ccccc23)c2cc(OCCCO)ccc2N1C(=O)Cc1ccc2ccccc2c1 (stereo not given in full) | 0.166 | -0.273 | -0.0768 | 0.571 | 0.416 | 0.439 | -0.274 | -0.0817 | -0.157 | 0.209 (inactive) | 0.0744 | -1.62 (inactive) | 0.303 (inactive) | 0.992 (inactive) | -0.333 (inactive) | 0.435 | -0.0589 | -0.213 | -0.146 | 0.191
3 | CCCNC(=O)[C@@]1(C)c2ccccc2C(=O)N(Cc2ccc(OC(F)(F)F)cc2)[C@H]1c1ccc(CO)cc1 | -0.607 | 1.11 | 0.275 | 0.264 | 0.778 | 0.557 | 1.07 | -0.526 | 0.419 | -0.166 (inactive) | -0.0508 | -2.65 (inactive) | 0.28 (inactive) | -0.0259 (inactive) | -0.326 (inactive) | -0.456 | 0.249 | 0.243 | 0.6 | 0.628
4 | CC(=O)n1cc(C(O)C2C=CC3C(=O)N(c4ccccc4)C(=O)C3N2Nc2ccc(C#N)cc2)c2ccccc21 (stereo not given) | 1.56 | 1.26 | 0.519 | 0.893 | 0.12 | -0.856 | 0.0139 | -0.233 | 1.38 | -0.985 (inactive) | 0.523 | 0.853 (inactive) | -0.935 (inactive) | -0.512 (inactive) | 0.1 (inactive) | 0.846 | 0.11 | -0.467 | 0.522 | -0.38
5 | CC(C)[C@H]1COC(=O)N1C(=O)[C@H]1[C@@H](c2ccccc2)N(c2ccccc2)O[C@@H]1C | -0.0372 | 0.706 | 0.201 | 0.635 | 0.562 | 0.57 | 0.78 | 0.593 | 0.127 | 0.132 (inactive) | 0.138 | -0.917 (inactive) | -1.33 (inactive) | 0.493 (inactive) | -0.688 (inactive) | 0.465 | -0.0989 | 0.167 | 0.624 | 0.506
6 | CCN(CC)c1ccc(N2CC=CC34O[C@@H]5/C=C\CCC(C)OC(=O)C5[C@H]3C(=O)N(CCCCCCO)[C@@H]4C2=O)cc1 (stereo not given in full) | 0.0517 | -0.089 | -0.182 | -1.59 | -0.371 | -0.361 | 0.905 | -0.652 | 0.524 | -1.59 (inactive) | -0.449 | -0.406 (inactive) | 0.398 (inactive) | 0.886 (inactive) | 0.57 (inactive) | -0.629 | -0.359 | 0.84 | 0.0844 | -0.166
7 | CC(C)N1C(=O)c2ccccc2[C@](C)(C(=O)NCCCN(C)C)[C@@H]1c1ccc(CO)cc1 | -0.439 | 0.717 | 2.34 | 0.562 | -0.106 | -0.224 | 0.256 | -0.573 | 0.231 | -0.562 (inactive) | -0.265 | 0.17 (inactive) | 0.352 (inactive) | -0.0888 (inactive) | -0.297 (inactive) | 0.578 | -0.204 | 3.98 | 3.56 | 0.0142
8 | NC(=O)NCC#Cc1ccc2c(c1)[C@]1(C(=O)N2)[C@H](c2ccccc2OCCO)N2[C@H](c3ccccc3)[C@H](c3ccccc3)OC(=O)[C@H]2[C@@H]1C(=O)N1CCCCCCC1 | 0.443 | 1.25 | 2.2 | 0.505 | 1.37 | 0.927 | -0.724 | 0.912 | 1.46 | -0.87 (inactive) | 0.723 | -1.57 (inactive) | 0.433 (inactive) | 0.802 (inactive) | 0.109 (inactive) | 2.48 | 1.88 | 2.04 | 1.28 | 1.05
9 | CCOC(=O)C[C@H]1[C@H](OC(=O)c2ccc(C(=O)c3ccccc3)cc2)[C@@H](NC(=O)c2ccc3ccccc3n2)c2cc(OCCCO)ccc2N1C(=O)c1ccc2ccccc2n1 | -0.0631 | 1.06 | -0.0481 | 0.887 | 0.37 | 0.146 | 1.5 | 0.105 | 0.515 | -0.857 (inactive) | 0.211 | 0.0729 (inactive) | -0.754 (inactive) | 2.05 (inactive) | -1.22 (inactive) | 0.47 | 0.0778 | 0.323 | 0.134 | -0.0692
10 | C=CCOC(=O)[C@H]1[C@@H]2C(=O)O[C@@H](c3ccccc3)[C@@H](c3ccccc3)N2[C@@H](c2ccc(OCCOC(=O)[C@H]3C[C@H]4C(=O)N[C@@H](CCCC[N+](C)(C)C)C(=O)N4[C@H]3c3ccc(O)cc3)cc2)[C@]12C(=O)Nc1ccccc12 | 0.94 | -0.0508 | 0.193 | 0.252 | 1.16 | 0.703 | 0.193 | 0.653 | 0.22 | -1.28 (inactive) | 0.0385 | -0.236 (inactive) | -0.968 (inactive) | -1.62 (inactive) | -1.06 (inactive) | -0.22 | -0.258 | 0.475 | 0.846 | 1.18
